The record followed here is PubChem BioAssay AID2158 (National Center for Advancing Translational Sciences (NCATS), 2009).

“And” between values parts separate entries of the source, which are not always exact repeats. Equal values may be shown once. Records with an inconclusive call do not appear. The source made the active and inactive calls. Calls come from the whole dose curve; as a rule, active = well fitted inhibition curve with a large enough effect; inconclusive = small, poorly fitted or top-dose-only effect; inactive = no such curve, though single readings can be large or run the other way.
Potency is the fitted concentration of half-maximal effect.

The target of the test is Cruzipain (Trypanosoma cruzi) (UniProt P25779). In words: Confirmation qHTS Assay for Inhibitors of Cruzain.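 For activity change, negative = inhibition: plate controls were uninhibited enzyme control for no effect and buffer wells lacking enzyme for full effect.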 Note: nearly all actives have a fitted effect of over 40% in size. The following applies: purified cruzain, Z-FR-AMC fluorescence, 0.01% Triton. In a few lines: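 Reaction progress from the 60 s rise in AMC fluorescence (ex 360, em 450 nm) after adding 2 uM Z-FR-AMC. Before this, 1.5 nM cruzain sat 15 min at room temperature with compound in pH 5.5 acetate buffer with 5 mM DTT and 0.01% Triton X-100.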
Chain of Cruzipain (Trypanosoma cruzi) (P25779 123-467 limits assumed): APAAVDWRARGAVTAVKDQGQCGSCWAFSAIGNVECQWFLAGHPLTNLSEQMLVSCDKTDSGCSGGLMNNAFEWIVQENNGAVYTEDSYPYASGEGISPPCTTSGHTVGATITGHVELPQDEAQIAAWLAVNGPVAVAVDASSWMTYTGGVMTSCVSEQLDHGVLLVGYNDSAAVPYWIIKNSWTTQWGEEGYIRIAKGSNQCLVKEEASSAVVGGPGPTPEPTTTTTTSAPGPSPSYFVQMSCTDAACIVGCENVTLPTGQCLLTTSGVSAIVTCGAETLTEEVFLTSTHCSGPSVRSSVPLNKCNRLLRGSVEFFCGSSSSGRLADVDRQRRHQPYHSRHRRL
A general note: Quantitative high-throughput screening tests each substance at several concentrations.
As for `CCNc1nc(C#N)nc2c1ncn2-c1cccc(Cl)c1`, the Potency was 0.0631 µM (active).

With `CC(C)(C)OC(=O)Cc1nnc(CNC(=O)c2ccccc2)s1`, the activity change, negative = inhibition was -0.719% (inactive). `Cc1cccc(C)c1OCCCn1c(CCNC(=O)C2CCCCC2)nc2ccccc21`: the Potency was 1.26 µM (active) and 1.58 µM (active). For the compound `N#Cc1nc(Nc2cccc(F)c2)nc(NC2CCCC2)n1`, the Potency was 0.0794 µM (active). As to `O=C(CNC(=O)C1CCCCCC1)OC(C(=O)Nc1cc(C(F)(F)F)ccc1Cl)c1ccccc1` (stereo not given), the Potency was 7.08 µM (active). On the same count and under the same terms, in the case of `Cc1cc(OCCn2c(CCNC(=O)C3CCCCC3)nc3ccccc32)ccc1Cl` it was 1 µM (active). On the same count and under the same terms, in the case of `O=C(NCCc1nc2ccccc2n1Cc1ccccc1F)c1ccc(F)cc1` it was 1.58 µM (active). Regarding `COc1ccc(OCCn2c(CCNC(=O)C3CCCCC3)nc3ccccc32)cc1`, the Potency is 1.12 µM (active). `O=C(CNC(=O)C1CCCC1)OC(C(=O)Nc1cc(C(F)(F)F)ccc1Cl)c1ccccc1` (stereo not given): the Potency is 7.94 µM (active). Take `N#Cc1nc(Nc2ccc(C(F)(F)F)cc2)nc(NC2CCCC2)n1`: the activity change, negative = inhibition was 2.22% (inactive). As to `O=C(COC(=O)CNC(=O)c1ccccc1)Nc1cc(C(F)(F)F)ccc1Cl`, the Potency is 11.2 µM (active).

Consider `N#Cc1nc(N2CCCC2)nc(N2CCCC2)n1`, for which the Potency is 7.08 µM (active). On to `CC(C)(C)OC(=O)NCc1nnc(-c2nc3ccccc3[nH]2)o1`, for which the activity change, negative = inhibition is -4.26% (inactive). Turning to `COc1ccc(C)cc1NC(=O)C(OC(=O)CNC(=O)c1ccccc1)c1ccccc1` (stereo not given), the Potency is 8.91 µM (active). Turning to `Cc1ccccc1OCC(=O)NCC(=O)OCc1ccc2ccccc2c1`, the activity change, negative = inhibition was -17.8% (inactive).
